Test results from ChEMBL document CHEMBL4513216, “Probing the Open Global Health Chemical Diversity Library for Multistage-Active Starting Points for Next-Generation Antimalarials” (ACS Infect Dis, 2020).
In all, about 65,000 compounds went through this assay and about 2,100 (3.2%) showed an effect of 50% or more. The median lay at about -52%. The sample holds strong results, similar compounds and a random draw of the others, so the mix is not that of the screen.

Tested on: Plasmodium falciparum
Experiment: Screen against P. falciparum Asexual Blood Stage (ABS), at 5uM
Assay type: functional, Dd2
Settings: tested at 5 uM

First: NC(=O)c1cccc2nc([C@H]3CCN(Cc4ccccn4)C3)[nH]c12
Second: CSc1ccccc1C(=O)C1CCCN(Cc2ccccn2)C1 (stereo not drawn)
The INHIBITION of the first is higher: 95.1% for the first, -41.1% for the second.

Going from O=C1NC[C@H]2CN(Cc3ccccn3)CCN12 to c1cnc(N2CC[C@@H]3[C@@H]2CCN3Cc2cccs2)nc1, the INHIBITION falls from -9.08% to -56.7%.

First: CCS(=O)(=O)N[C@@H]1CN(Cc2cc(C)on2)C[C@@H]2CCCO[C@@H]21
Second: Cc1noc(C)c1CN1C[C@@H](OCC(=O)N(C)C)[C@H]2OCCC[C@H]21
The INHIBITION of the first is lower: -96% for the first, -76.4% for the second.

Going from CN1CCN(c2ccccc2CNC(=O)Cc2cccc(F)c2)CC1 to CN1CCN(c2ccccc2CNC(=O)Cc2ccccc2F)CC1, the INHIBITION falls from 77.4% to 77%.

Compared with CN1CCN(c2ccnc3c(F)cc(Br)cc23)CC1, CN1CCN(c2ccc(CO)cc2F)CC1 is lower in INHIBITION: 0.83% for the first, -62.7% for the second.

First: CN1CCN(c2ccccc2NC(=O)NCCc2ccccc2)CC1
Second: CN1CCC(NCC(O)c2cccc(OCc3ccccc3)c2)CC1 (stereo not drawn)
The INHIBITION of the first is lower: 83.9% for the first, 90.7% for the second.

Going from CN1CCN(c2ccc(F)cc2C(N)=O)CC1 to CCc1noc(CN2CCN(C(=O)Cc3ccc(F)cc3)CC2)n1, the INHIBITION rises from -105% to -9.72%.

Going from COC(=O)CNC(=O)c1cn(Cc2ccccc2F)nn1 to COC(=O)C(C)(C)NC(=O)c1cnc(Cc2ccc(F)cc2)s1, the INHIBITION rises from -63.8% to 75.4%.

Compared with O=S1(=O)CCC(n2cc(C3=CCN(CCn4cccc4)CC3)cn2)C1 (stereo not drawn), c1cnc(NCc2cncc3c2CCN(CC2CC2)C3)nc1 is lower in INHIBITION: -22.4% for the first, -95% for the second.

First: Cc1noc(C)c1CN1C(=O)[C@@H]2CC[C@H]1CN(Cc1cscn1)C2
Second: Cc1ccc(C(=O)N2C[C@H]3CN(Cc4csc(C)n4)C[C@H]3C2)cn1
The INHIBITION of the first is higher: -41.1% for the first, -173% for the second.

Going from O=C(C1CCC1)N1CCC2(CC1)CNCCO2 to CC(C)CCC(=O)N1CCC2(CC1)OCCO2, the INHIBITION rises from -16.3% to -8.85%.

Compared with O=C(Nc1ccccc1)C1=NOC2(CCNCC2)C1, CC1=NOC2(CCN(Cc3c[nH]c4ccccc34)CC2)C1 is higher in INHIBITION: -53.9% for the first, -17.9% for the second.

First: COc1ccc(CC(C)(O)CNC(=O)c2cccs2)cc1 (stereo not drawn)
Second: COc1ccc(CC(=O)N2CCN(Cc3ccco3)C[C@@H]2C)cc1
The INHIBITION of the first is higher: 89.1% for the first, -22.3% for the second.

First: c1cc(COC[C@H]2CCC[C@]23CNCCO3)ccn1
Second: c1ccc(COC[C@H]2CC[C@H]3[C@H](CCN3Cc3cccs3)O2)nc1
The INHIBITION of the first is higher: 14.9% for the first, -43.6% for the second.

Going from CC(C)N1CCO[C@H]2CN(C(=O)c3ccccn3)C[C@H]21 to Cc1cccc(CN2C[C@@H]3OCCN(S(=O)(=O)N(C)C)[C@@H]3C2)n1, the INHIBITION rises from -46.1% to -43.1%.

Compared with CCOc1cccc(C(C)NC(=O)N2CCC3(CC2)OCCO3)c1 (stereo not drawn), O=C(c1ccc[nH]1)N1CCC2(CCCN2Cc2cccnc2)CC1 is higher in INHIBITION: -117% for the first, -9.26% for the second.

Going from OC(CNC1CCSCC1)c1cccc(OCc2ccccc2)c1 (stereo not drawn) to O=C(c1cn(Cc2ccccc2)c2ncccc12)N1CCCCC1, the INHIBITION falls from 74.4% to -11.9%.

Going from NCC(c1cccnc1)N1CCOCC1 (stereo not drawn) to CC(C)OCCN(C)CC(c1cccs1)N1CCOCC1 (stereo not drawn), the INHIBITION rises from -122% to 79.9%.

First: Oc1cc(C2CCCCN2Cc2cccs2)nc(-c2ccccn2)n1 (stereo not drawn)
Second: O=C(c1csc(-c2ncccn2)n1)N1CCN2CCCCC2C1 (stereo not drawn)
The INHIBITION of the first is higher: 85.9% for the first, -32.7% for the second.

First: CCN1CCN(Cc2nc(C)no2)CC1
Second: CCN1CCN(C[C@@H]2CN(c3ncc(Cl)cc3F)C[C@@H]2CO)CC1
The INHIBITION of the first is lower: -11.7% for the first, 92.2% for the second.

Compared with COc1cc(CNCCNC(=O)c2ccc(O)cc2)ccc1SC, COc1cccc(CNCc2ccc(F)c(Cl)c2)c1O is higher in INHIBITION: 26.9% for the first, 80% for the second.

First: COc1cccc(CNCc2cccc(Cl)c2)c1O
Second: COc1cccc(CNC(C)C)c1OCc1ccc(C)cc1
The INHIBITION of the first is higher: 85.2% for the first, 73.7% for the second.

Compared with CC1CCC2(CC1)NC(=O)c1cc(Br)ccc1-n1nnnc12 (stereo not drawn), Cc1cccc(NC(=O)c2cccc(OCc3nnnn3C)c2)n1 is higher in INHIBITION: -65.8% for the first, 80.7% for the second.

Compared with CN(C)[C@@H]1CN(C(=O)Cc2ccccc2)[C@@H]2CCCO[C@H]12, COCCN1C[C@@H]2[C@@H](OC)CCN(C(=O)Cc3ccccc3)[C@@H]2C1 is lower in INHIBITION: -9.86% for the first, -25% for the second.

Compared with Cc1cnn(CCNCC(O)COc2c(Cl)cccc2Cl)c1 (stereo not drawn), Cc1cnn(CCNCC(O)c2ccc(C(F)(F)F)cc2)c1 (stereo not drawn) is lower in INHIBITION: 81.9% for the first, 72.6% for the second.

First: Cc1cnn(CC(C)NCCc2cccs2)c1 (stereo not drawn)
Second: COc1cc(CNCC(C)O)cc(Cl)c1OCc1ccc(C)cc1 (stereo not drawn)
The INHIBITION of the first is lower: -30.1% for the first, 73.9% for the second.

First: CC(C)(O)CNc1ccc(C#N)c(C(F)(F)F)c1
Second: NC1CCCCN(Cc2cc(-c3ccccc3OC(F)(F)F)no2)C1 (stereo not drawn)
The INHIBITION of the first is lower: -74.3% for the first, 71.1% for the second.

First: CN(C)c1ncc2c(n1)C1(CCN(Cc3cccnc3)C1)COC2 (stereo not drawn)
Second: Cc1ccccc1OCC(=O)N1CCN(C2CCOC2=O)CC1 (stereo not drawn)
The INHIBITION of the first is higher: -4.75% for the first, -28.3% for the second.

Going from CN1CCc2c(C#N)c(NCCCO)n3cnnc3c2C1 to CC(C)CCNc1c(C#N)c2c(c3nncn13)CN(C)CC2, the INHIBITION rises from -82.4% to -35.1%.

First: CN1CCc2c(C#N)c(NCCc3ccccc3)n3cnnc3c2C1
Second: N#CC1(c2ccccc2)CCN(C(=O)CN2C(=O)CCNC2=O)CC1
The INHIBITION of the first is higher: 70.9% for the first, -90.6% for the second.

Compared with COc1ccc(CC(=O)N2CCC[C@@H](N)[C@@H]2c2ccccc2F)cc1, CC(C)n1ccc2c(C(=O)NC3CN4CCC3CC4)cccc21 (stereo not drawn) is lower in INHIBITION: 80.9% for the first, -67.1% for the second.

Compared with CCc1ccc2nc(NCCCN(CCO)CCO)cc(C)c2c1, Clc1cccc(C(NCc2ncc[nH]2)c2ccccn2)c1 (stereo not drawn) is higher in INHIBITION: 83.4% for the first, 86.9% for the second.

Going from CCN1CCC12CCN(C(=O)c1cc(C)on1)C2 (stereo not drawn) to Cc1nc(C)c(CC(=O)N2CCN(CC(C)C)CC2)c(=O)[nH]1, the INHIBITION falls from -10.1% to -137%.

Going from Fc1cccc(C(NCc2ncc[nH]2)c2ccccn2)c1 (stereo not drawn) to Cc1nnc([C@@H]2C[C@H]3CN(C4CCC4)C[C@H]3O2)[nH]1, the INHIBITION falls from 91.8% to -81.6%.
